Drawing on PubChem BioAssay (NCATS), this text covers Potency for 40 compounds.

Unmarked numbers belong to inactive results. Active and inactive are the calls of the source. The rule behind the calls is not given here.
Potency is the fitted concentration of half-maximal effect.

This experiment relates to HIV-1 nucleocapsid protein NCp7 (binding to TG oligonucleotide). As to the kind of experiment: HIV Nucleocapsid (AID 346).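 Note: potency is for inhibitors that block NC binding and lower polarization.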 As to conditions: HIV-1 NC / fluorescein-TGTGTGTG probe, fluorescence polarization. The method in brief:
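Reagents dispensed (10 nM TG4xF, 100 nM HIV-1 NC), plates spun, compounds pin-transferred, then incubated 1 hr at room temperature before FP imaging. Buffer: Hepes pH 7.5, 250mM NaCl, 1uM ZnCl2, 100 uM TCEP, 5 mM 2-mercaptoethanol.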
For `CCNc1ncc2nc(-c3ccc(Cl)cc3)c(=O)n(-c3ccccc3)c2n1`, the Potency is 7.07 µM (active).

In the case of `CN(C)c1ncc2nc(CCc3ccccc3)c(=O)n(Cc3ccc(F)cc3)c2n1`, the Potency was > 20 µM.

As to `Cc1cnc(CNc2cc(-c3ccccc3Cl)ncn2)cn1`, the Potency was > 20 µM.

Regarding `c1ccc2c(N3CCNCC3)nc(-c3ccoc3)nc2c1`, the Potency is > 20 µM.

In the case of `COc1ccccc1CNc1ncncc1-c1ccc(C(=O)N(C)C)cc1`, the Potency is > 20 µM.

For `COc1cccc(Cn2c(=O)c(-c3ccc(Cl)cc3)nc3cnc(N4CCOCC4)nc32)c1`, the Potency is > 20 µM.

`N#Cc1cccc(-c2nc3cnc(N4CCOCC4)nc3n(C[C@H]3CCCO3)c2=O)c1`: the Potency is > 20 µM.

On to `c1cncc(-c2nc(NCCN3CCOCC3)c3ccccc3n2)c1`, for which the Potency was > 20 µM.

Turning to `CS(=O)(=O)N1CCC2(CC1)CN(C(c1ccccc1)c1ccccc1)C2`, the Potency was > 20 µM.

As to `CN(C)c1ncc2nc(-c3ccccc3)c(=O)n(CCc3ccccc3)c2n1`, the Potency is > 20 µM.

Turning to `CN(C)c1ccc(-c2ccc3ncnc(N(C)C)c3c2)cc1`, the Potency was > 20 µM.

`O=C(c1cnccn1)N1CCC2(CCCN(c3ncccn3)C2)CC1`: the Potency was > 20 µM.

In the case of `FC(F)(F)c1ccccc1-c1ccc2ncnc(NCc3cccnc3)c2c1`, the Potency is > 20 µM.

In the case of `COc1ccc(NC(=O)N2CCC3(CC2)CCN(C(=O)c2ccco2)CC3)cc1`, the Potency is > 20 µM.

As to `CNc1ncncc1-c1ccccc1OC`, the Potency is > 20 µM.

As to `Cc1noc(C)c1C(=O)N1CCC2(CC1)CCN(c1cccc(-c3ccccc3)c1)CC2`, the Potency was > 20 µM.

For `O=c1c(-c2cccs2)nc2cnc(N3CCOCC3)nc2n1CCc1ccccc1`, the Potency is > 20 µM.

For `CS(=O)(=O)N1CCC2(CCN(c3ccccc3)CC2)CC1`, the Potency is > 20 µM.

For `Cc1nc2cnc(Nc3ccccc3)nc2n(Cc2cccs2)c1=O`, the Potency is > 20 µM.

For the compound `COc1ccc(CNc2ncnc3ccc(-c4ccccc4C#N)cc23)c(OC)c1`, the Potency was > 20 µM.

For the compound `COc1ccccc1CNc1ncnc2ccc(-c3ccccc3OC)cc12`, the Potency is > 20 µM.

Regarding `CC(C)NC(=O)N1CCCC2(CCN(C(=O)c3cccc(F)c3)CC2)C1`, the Potency was > 20 µM.

In the case of `CN1CCN(c2ncc3ncc(=O)n(C[C@H]4CCCO4)c3n2)CC1`, the Potency is > 20 µM.

As for `O=C(c1csnn1)N1CCC2(CC1)CCN(c1cccc(-c3ccccc3)c1)CC2`, the Potency was > 20 µM.

For `CCNc1ncc2nc(-c3ccccc3)c(=O)n(C3CC3)c2n1`, the Potency was > 20 µM.

Regarding `COc1ccc(Oc2ncc3nc(-c4ccc(F)cc4)c(=O)n(CCC#N)c3n2)cc1`, the Potency was > 20 µM.

For `COc1ccc(-n2c(=O)c(-c3ccccc3)nc3cnc(N4CCN(C)CC4)nc32)cc1`, the Potency was > 20 µM.

For `O=C(c1ccco1)N1CCC2(CC1)CCN(C(c1ccccc1)c1ccccc1)CC2`, the Potency was > 20 µM.

On to `COc1ccc(-n2c(=O)c(-c3ccc(F)cc3)nc3cnc(N4CCOCC4)nc32)cc1`, for which the Potency was > 20 µM.

For the compound `COc1ccc(C(=O)N2CCC[C@@]3(CCN(Cc4ccc(C#N)cc4)C3)C2)cc1`, the Potency is > 20 µM.

Take `CS(=O)(=O)N1CCC2(CC1)CN(c1ccc(-c3ccccc3)cc1)C2`: the Potency is > 20 µM.

On to `COCCn1c(=O)c(-c2cccc(C#N)c2)nc2cnc(OC)nc21`, for which the Potency was > 20 µM.

In the case of `CCNc1ncc2nc(CCc3ccccc3)c(=O)n(Cc3ccc(F)cc3)c2n1`, the Potency is > 4 µM.

With `CN(C)c1ncc2nc(-c3cc(F)cc(F)c3)c(=O)n(Cc3ccc(F)cc3)c2n1`, the Potency is > 20 µM.

For the compound `CCNc1ncc2nc(-c3ccc(Cl)cc3)c(=O)n(C)c2n1`, the Potency was > 20 µM.

With `O=c1c(-c2cccc(F)c2)nc2cncnc2n1C1CC1`, the Potency was > 20 µM.

For `CN1CCN(c2ncnc3ccc(-c4ccccc4Cl)cc23)CC1`, the Potency is > 20 µM.

For `Clc1ccccc1-c1ccc2ncnc(NC3CCNCC3)c2c1`, the Potency was > 20 µM.

In the case of `Cc1noc(C)c1C(=O)N1CCC2(CC1)CCN(c1ccncc1)CC2`, the Potency was > 20 µM.

Take `O=c1c(-c2ccc(Cl)cc2)nc2cnc(N3CCOCC3)nc2n1C1CC1`: the Potency is > 20 µM.
